Active and inactive are the calls of the source. How the calls were made is not given here. Bounds are passed on as bounds.
Potency means the concentration at half of the fitted maximal effect.

The test system of this assay is HIV-1 nucleocapsid protein NCp7 (binding to TG oligonucleotide). The assay is described as follows: HIV Nucleocapsid (AID 346).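 Further: potency is for inhibitors that block NC binding and lower polarization.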 The settings on record: HIV-1 NC / fluorescein-TGTGTGTG probe, fluorescence polarization. How it is done: NCGC Assay Overview: HIV-1 nucleocapsid protein (HIV-1 NC) is a small (6.5 kDa) basic zinc-finger protein which participates in packaging of viral genomic RNA. The spacing and metal-chelating residues (3 Cys, 1 His) of the Cys-X2-Cys-X4-His-X4-Cys Zn fingers are conserved among all known retroviruses (J. Med. Chem. 1998, 41, 1371-1381). HIV-1 NC was assayed for its binding to the consensus sequence single-stranded 5'-TGTGTGTG. […] High salt was included to increase the stringency of binding and inhibitor screen. Reducing agents and zinc were present to stabilize the nucleocapsid zinc-finger protein.
NCGC Assay Protocol Summary: Buffer. Hepes pH 7.5, 250mM NaCl, 1uM ZnCl2. 0.004% polyethylene glycol 20000. TCEP (100 uM) and 2-Mercaptoethanol (5 mM), added fresh the day of the experiment. Reagents/Controls. 10 nM TG4xF only in columns 3 and 4 as negative control. 10 nM TG4xF/100 nM HIV-1 NC in columns 1, 2, 5-48. Titration of control compound NSC-13778 (from 20 mM, then 1:2) pin-transferred to column 2. Assay Steps. Two uL of reagents were dispensed to 1536-well Kalypsys black plates. The plates were centrifuged for 1 min at 1000 rpm. Compounds and controls (20 nL) were transferred via Kalypsys PinTool. The plates were incubated for 1 hr at room temperature, and then read on ViewLux (Perkin-Elmer). High-throughput CCD imager using fluorescein polarization filter set and 45 seconds exposure time.
As to `O=C(c1cnccn1)N1CCC2(CC1)CN(c1cccc(-c3ccccc3)c1)C2`, the Potency was > 20 µM (inactive).
As for `c1ccc(C(c2ccccc2)N2CCC3(CCNCC3)CC2)cc1`, the Potency was > 20 µM (inactive).
To `CS(=O)(=O)N1CCC[C@@]2(CCN(C(=O)Nc3cccc(F)c3)C2)C1` belongs > 20 µM (inactive); to `Clc1ccccc1-c1ccc2ncnc(NCCN3CCOCC3)c2c1`, > 20 µM (inactive).
Regarding `COc1ccc2[nH]cc(CCNc3ncnc4ccc(-c5c(C)noc5C)cc34)c2c1`, the Potency was > 20 µM (inactive).
As for `Cc1cccc(CNc2ncnc3ccc(-c4c(C)noc4C)cc23)c1`, the Potency is > 20 µM (inactive).
The figure for `CN1CCN(c2ncc3nc(-c4cc(F)cc(F)c4)c(=O)n(CCC#N)c3n2)CC1` is > 20 µM (inactive); for `Cc1ccccc1-c1ccc2ncnc(N3CCNCC3)c2c1` it is > 20 µM (inactive); for `COCCn1c(=O)c(-c2ccc(OC)cc2)nc2cnc(N3CCN(C)CC3)nc21` it is > 20 µM (inactive).
To `N#Cc1ccc(CN2CC3(CCN(C(=O)c4ccco4)CC3)C2)cc1` belongs > 20 µM (inactive); to `COCCn1c(=O)c(-c2cccc(C#N)c2)nc2cnc(N(C)C)nc21`, > 4 µM (inactive).
To `O=C(c1cc(C(F)(F)F)cc(C(F)(F)F)c1)N1CCC2(CC1)CCN(c1ccccc1)CC2` belongs > 20 µM (inactive); to `O=S(=O)(c1ccccc1)N1CCC2(CCN(c3ccc(-c4ccccc4)cc3)CC2)CC1`, > 20 µM (inactive); to `Cc1cccc(CNc2ncnc3ccc(-c4ccccc4C#N)cc23)c1`, > 20 µM (inactive).
For `COc1ccccc1-c1ccc2ncnc(N(C)C)c2c1`, the Potency is > 20 µM (inactive).
Regarding `COc1ccc(NC(=O)N2CC3(CCN(C(=O)c4ccc(OC)cc4)CC3)C2)cc1`, the Potency is > 20 µM (inactive).
The figure for `COCCn1c(=O)cnc2cnc(OCc3ccccc3)nc21` is > 20 µM (inactive).
The figure for `COCC(=O)N1CCC2(CCN(Cc3ccccc3)CC2)CC1` is > 20 µM (inactive); for `O=C(c1cnccn1)N1CCC2(CCCN(c3ccncc3)C2)CC1` it is > 20 µM (inactive).
To `c1cncc(-c2ccc3ncnc(N4CCNCC4)c3c2)c1` belongs > 20 µM (inactive).
Consider `COc1ccc(NC(=O)N2CC[C@@]3(CCCN(C(=O)c4ccncc4)C3)C2)cc1`, for which the Potency is > 20 µM (inactive).
To `COc1ccc(-n2c(=O)c(C)nc3cnc(Oc4cccc(Cl)c4)nc32)cc1` belongs > 20 µM (inactive); to `CN(C)c1ncc2nc(-c3ccccc3)c(=O)n(CCC#N)c2n1`, > 20 µM (inactive); to `Cc1noc(C)c1C(=O)N1CCC2(CC1)CN(c1ccccn1)C2`, > 20 µM (inactive).
The figure for `N#Cc1cccc(NC(=O)N2CCC3(CC2)CCN(C(=O)c2ccco2)CC3)c1` is > 20 µM (inactive).
To `COc1ccc(CNc2ncnc3ccc(-c4cccnc4)cc23)c(OC)c1` belongs > 20 µM (inactive).
As for `Cc1nc2cnc(OCc3ccccc3)nc2n(CCC#N)c1=O`, the Potency was > 20 µM (inactive).
The figure for `O=C(Nc1cccc(F)c1)N1CC2(CCN(C(=O)c3ccco3)CC2)C1` is > 20 µM (inactive).
The figure for `O=c1cnc2cnc(Oc3cccc(Cl)c3)nc2n1C1CC1` is > 20 µM (inactive); for `COc1ccc(NC(=O)N2CC3(CCN(C(=O)c4cnccn4)CC3)C2)cc1` it is > 20 µM (inactive).
On to `O=C(c1ccncc1)N1CCC2(CCCN(Cc3ccncc3)C2)CC1`, for which the Potency is > 20 µM (inactive).
The figure for `COc1ccccc1-c1nc(NCc2ccccc2)c2ccccc2n1` is > 20 µM (inactive); for `O=c1c(CCc2ccccc2)nc2cncnc2n1C1CC1` it is > 20 µM (inactive); for `Clc1ccccc1-c1nc(-n2ccnc2)c2ccccc2n1` it is > 20 µM (inactive).
To `N#CCCn1c(=O)c(-c2cccc(C#N)c2)nc2cnc(N3CCOCC3)nc21` belongs > 20 µM (inactive); to `CC(=O)NCCNc1ncnc2ccc(-c3c(C)noc3C)cc12`, > 20 µM (inactive); to `CN(C)Cc1ccccc1-c1ccc2ncnc(NC3CCNCC3)c2c1`, > 20 µM (inactive).
As for `CC(C)NC(=O)N1CC2(CCN(C(=O)c3ccco3)CC2)C1`, the Potency is > 20 µM (inactive).
The figure for `N#Cc1cccc(-c2cc(NCc3ccccc3)ncn2)c1` is > 20 µM (inactive); for `CN(C)C(=O)c1ccc(-c2nc(Nc3ccncc3)c3ccccc3n2)cc1` it is > 20 µM (inactive).

For the origin of these results see PubChem BioAssay (NCATS).
